Assay results reported in PubChem BioAssay (NCI).
The panel holds about 79,000 compounds, 15% with a hit somewhere; the sample as a whole holds those more often. Activity calls are given as the source filed them. Cut-off read from the data, not from the text of the source: active = growth inhibition above about 70%; inactive = the rest.

How the values were obtained:
[1] = NCI Yeast Anticancer Drug Screen. Data for the rad52 strain (AID 147);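 note: 0% = growth of vehicle-treated control cultures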; conditions: S. cerevisiae rad52 mutant growth inhibition, active compounds read high
Method in brief: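 Genetically altered yeast (DNA damage repair defect) treated with compound; inhibition calculated relative to vehicle.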

[2] = NCI Yeast Anticancer Drug Screen. Data for the wt1 strain (AID 149);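 note: 0% = growth of vehicle-treated wt1 cultures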; conditions: S. cerevisiae wt1 strain (SPY 50644) growth inhibition, active compounds read high
Method in brief: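 Yeast wt1 strain exposed to compounds; growth inhibition measured relative to vehicle-treated controls.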

[3] = NCI Yeast Anticancer Drug Screen. Data for the rad50EPP+ strain (AID 151);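 note: 0% = growth of vehicle-treated control cultures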; conditions: S. cerevisiae rad50 mutant strain, active compounds read high
Method in brief: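 Strain rad50EPP+; compound exposure; % growth inhibition vs vehicle.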

[4] = NCI Yeast Anticancer Drug Screen. Data for the mgt1 strain (AID 153); conditions: S. cerevisiae mgt1 mutant growth inhibition, active compounds read high
Method in brief: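 Read-out: yeast growth inhibition vs vehicle control. Strain mgt1, drawn from a panel altered in DNA damage repair or cell cycle control.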

[5] = NCI Yeast Anticancer Drug Screen. Data for the rad50 strain (AID 155);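 note: 0% = growth of vehicle-only cultures of the same strain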; conditions: S. cerevisiae rad50 strain growth inhibition, active compounds read high
Method in brief: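 Yeast carrying a defined DNA repair defect were exposed to test compounds, and growth was compared with vehicle-treated controls to give percent inhibition.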

[6] = NCI Yeast Anticancer Drug Screen. Data for the mec2-1 strain (AID 157); conditions: S. cerevisiae mec2-1 strain, active compounds read high
Method in brief: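 Cells of the genetically defined mec2-1 yeast strain are incubated with test compound. Inhibition of growth is calculated against vehicle-treated controls.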

[7] = NCI Yeast Anticancer Drug Screen. Data for the rad14 strain (AID 159);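 note: 0% = growth of vehicle-treated control cultures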; conditions: S. cerevisiae rad14 strain growth inhibition, active compounds read high
Method in brief: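 Yeast cells carrying a defined DNA-repair defect were exposed to compounds, and growth inhibition was calculated relative to vehicle-treated control cultures.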

[8] = NCI Yeast Anticancer Drug Screen. Data for the sgs1 mgt1 strain (AID 161);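 note: 0% = growth of cultures given vehicle only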; conditions: S. cerevisiae sgs1 mgt1 strain, active compounds read high
Method in brief: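 Read-out: growth inhibition vs vehicle controls. Cells: mutant yeast strain deficient in DNA damage repair.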

[9] = NCI Yeast Anticancer Drug Screen. Data for the CLN2oe strain (AID 163);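 note: 0% = growth of vehicle-only control cultures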; conditions: S. cerevisiae CLN2oe strain, active compounds read high
Method in brief: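 Strain altered in cell-cycle control, incubated with compound; growth compared to solvent-treated controls.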

[10] = NCI Yeast Anticancer Drug Screen. Data for the cln2 rad14 strain (AID 165);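 note: 0% = growth equal to vehicle treated cultures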; conditions: S. cerevisiae cln2 rad14 strain, active compounds read high
Method in brief: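 The screen exposed genetically defined yeast (cln2 rad14) to test compounds and scored growth inhibition relative to vehicle-treated controls.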

[11] = NCI Yeast Anticancer Drug Screen. Data for the bub3 strain (AID 167); conditions: S. cerevisiae bub3 mutant strain, active compounds read high
Method in brief: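 Compounds were applied to a genetically altered yeast strain carrying a cell-cycle control defect. Growth inhibition was scored against vehicle-treated controls.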

[12] = NCI Yeast Anticancer Drug Screen. Data for the wt2 strain (AID 169);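 note: 0% = growth of vehicle-treated yeast cultures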; conditions: S. cerevisiae wt2 strain growth inhibition, active compounds read high
Method in brief: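 Steps: yeast strain treated with compound; growth recorded; inhibition calculated relative to cultures given vehicle alone.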

[13] = NCI Yeast Anticancer Drug Screen. Data for the mlh1 strain (AID 171);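 note: 0% = growth of vehicle-treated control cultures of the same strain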; conditions: S. cerevisiae mlh1 strain growth inhibition, active compounds read high
Method in brief: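 Yeast screen: mutant strain plus compound, growth scored against vehicle control wells.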

[14] = NCI Yeast Anticancer Drug Screen. Data for the sgs1 strain (AID 173);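 note: 0% = growth of vehicle-only control cultures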; conditions: S. cerevisiae sgs1 mutant, active compounds read high
Method in brief: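 Inhibition of yeast growth served as the measure. The mutant strain was treated with each compound, and growth was normalised to cultures receiving vehicle alone.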

[15] = NCI Yeast Anticancer Drug Screen. Data for the mlh1 rad18 strain (AID 175); conditions: S. cerevisiae mlh1 rad18 strain growth inhibition, active compounds read high
Method in brief: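 Compound-treated yeast growth, normalised to vehicle controls. Strain bears defined DNA repair mutations.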

[16] = NCI Yeast Anticancer Drug Screen. Data for the rad18 strain (AID 177); conditions: S. cerevisiae rad18 mutant growth inhibition, active compounds read high
Method in brief: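 Inhibition values reflect reduced yeast growth compared with vehicle-treated controls, using a strain engineered with a DNA damage repair defect.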

[17] = at 5.0 µM (retest, dose inferred, filed as 0.5)
[18] = at 50.0 µM (retest, dose inferred, filed as 5.0)

Measured: growth inhibition

CN(C)Cc1cc(N=Nc2ccc(Cl)cc2)cc(CN(C)C)c1O
inactive: [1]; at 1.2 µM 8% | [1]; at 3.7 µM 8% | [1]; at 11.0 µM 8% | [1]; at 33.0 µM 16% | [1]; at 100.0 µM 58% | [2]; at 1.2 µM 5% | [2]; at 3.7 µM 4% | [2]; at 11.0 µM 8% | [2]; at 33.0 µM 12% | [2]; at 100.0 µM 63% | [3]; at 1.2 µM -3% | [3]; at 3.7 µM -1% | [3]; at 11.0 µM 15% | [3]; at 33.0 µM 43% | [4]; at 1.2 µM 13% | [4]; at 3.7 µM 12% | [4]; at 11.0 µM 13% | [4]; at 33.0 µM 26% | [4]; at 100.0 µM 13% | [5]; at 1.2 µM 9% | [5]; at 3.7 µM 7% | [5]; [17] -15% | [5]; at 11.0 µM 8% | [5]; at 33.0 µM 10% | [5]; at 50.0 µM 56.8% | [5]; at 100.0 µM 25% | [6]; at 1.2 µM 15% | [6]; at 3.7 µM 17% | [6]; [17] -5% | [6]; at 11.0 µM 16% | [6]; at 33.0 µM 14% | [6]; [18] 47% | [6]; at 100.0 µM 15% | [7]; at 1.2 µM 12% | [7]; at 3.7 µM 13% | [7]; at 11.0 µM 10% | [7]; at 33.0 µM 11% | [7]; at 100.0 µM 34% | [8]; [17] 1% | [8]; [18] 46% | [9]; at 1.2 µM 23% | [9]; at 3.7 µM 22% | [9]; at 11.0 µM 26% | [9]; at 33.0 µM 26% | [9]; at 100.0 µM 18% | [10]; [17] 39% | [10]; at 50.0 µM 44% | [11]; at 1.2 µM 4% | [11]; at 3.7 µM 2% | [11]; [17] 12% | [11]; at 11.0 µM 2% | [11]; at 33.0 µM 5% | [11]; at 100.0 µM 3% | [12]; at 1.2 µM 5% | [12]; at 3.7 µM 5% | [12]; at 11.0 µM 8% | [12]; at 33.0 µM 15% | [13]; at 1.2 µM 14% | [13]; at 3.7 µM 12% | [13]; at 11.0 µM 12% | [13]; at 33.0 µM 10% | [13]; at 100.0 µM 18% | [14]; at 1.2 µM 4% | [14]; at 3.7 µM 8% | [14]; at 11.0 µM 15% | [14]; at 33.0 µM 26% | [15]; [17] 4% | [16]; at 1.2 µM 7% | [16]; at 3.7 µM 8% | [16]; at 11.0 µM 25% | [16]; at 33.0 µM 15% | [16]; at 100.0 µM 34%
active: [3]; at 100.0 µM 91% | [5]; [18] 73% | [6]; at 50.0 µM 88.9% | [8]; at 50.0 µM 95.2% | [10]; [18] 98% | [11]; [18] 73% | [11]; at 50.0 µM 91.2% | [12]; at 100.0 µM 80% | [14]; at 100.0 µM 95% | [15]; [18] 96% | [15]; at 50.0 µM 90.2%
